Measured values taken from PubChem BioAssay (NCI).
Values joined by “and” are separate entries in the source; they are usually repeats but may differ in a detail not shown here. Equal entries are not always repeated. This is part of a sample that, as a whole, favours compounds with a hit. Of some 83,000 tested, about 20% had one in any assay.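 Assay: single dose, 48 h. Readout: percent growth (0 = no net growth; negative = cell death). Active: <10.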

What was measured:
Test in all cases: NCI-60 one-dose screen, 48 h (100 = growth as untreated, 0 = no growth, -100 = all killed)
Conditions in all cases: 10 µM unless noted
HCT-15 colon = system: HCT-15 colon
HT29 colon = system: HT29 colon
SNB-19 CNS = system: SNB-19 CNS
U251 CNS = system: U251 CNS
PC-3 prostate = system: PC-3 prostate
SK-MEL-5 melanoma = system: SK-MEL-5 melanoma
UACC-62 melanoma = system: UACC-62 melanoma
LOX IMVI melanoma = system: LOX IMVI melanoma
SK-MEL-28 melanoma = system: SK-MEL-28 melanoma
SK-MEL-2 melanoma = system: SK-MEL-2 melanoma
EKVX NSCLC = system: EKVX NSCLC
SN12C renal = system: SN12C renal
UO-31 renal = system: UO-31 renal
ACHN renal = system: ACHN renal
CAKI-1 renal = system: CAKI-1 renal
A498 renal = system: A498 renal
CCRF-CEM leukemia = system: CCRF-CEM leukemia
MOLT-4 leukemia = system: MOLT-4 leukemia
TK-10 renal = system: TK-10 renal
SNB-75 CNS = system: SNB-75 CNS

Measured: growth

O=c1[nH]c(=O)n(C2OC(CO)C(O)C2O)cc1I (stereo unspecified)
inactive: HCT-15 colon 114% and 107% | HT29 colon 96.9% | SNB-19 CNS 108% and 107% | U251 CNS 99.1% and 111% | PC-3 prostate 87.4% and 91.9% | SK-MEL-5 melanoma 101% and 113% | UACC-62 melanoma 102% and 103% | LOX IMVI melanoma 98.9% and 92.4% | SK-MEL-28 melanoma 106% and 110% | SK-MEL-2 melanoma 124% | EKVX NSCLC 100% and 98.9% | SN12C renal 94.8% and 99% | UO-31 renal 77.7% and 87.1% | ACHN renal 111% and 117% | CAKI-1 renal 95.9% and 97.9% | A498 renal 97.5% and 120% | CCRF-CEM leukemia 95.5% | MOLT-4 leukemia 84.8% and 111%

Cc1cc(-c2ccc(N=Nc3c(C)nn(-c4ccc(S(=O)(=O)O)cc4)c3O)c(C)c2)ccc1N=Nc1ccc(O)c(C(=O)O)c1
inactive: HCT-15 colon 97.9% | HT29 colon 115% | SNB-19 CNS 99.9% | U251 CNS 99.1% | PC-3 prostate 98.2% | SK-MEL-5 melanoma 98.7% | UACC-62 melanoma 91.2% | LOX IMVI melanoma 95.4% | SK-MEL-28 melanoma 106% | SK-MEL-2 melanoma 73% | EKVX NSCLC 104% | SN12C renal 95.8% | UO-31 renal 69.1% | TK-10 renal 141% | ACHN renal 98% | A498 renal 120% | CCRF-CEM leukemia 99.4% | MOLT-4 leukemia 102%

CC(=O)/C(N=Nc1ccc(S(=O)(=O)c2ccc(N=N/C(C(C)=O)=C(/C)O)cc2)cc1)=C(\C)O
inactive: HCT-15 colon 106% | HT29 colon 102% | SNB-19 CNS 114% | U251 CNS 101% | PC-3 prostate 92.1% | SK-MEL-5 melanoma 108% | UACC-62 melanoma 114% | LOX IMVI melanoma 99.1% | SK-MEL-28 melanoma 113% | SK-MEL-2 melanoma 117% | EKVX NSCLC 116% | SN12C renal 110% | UO-31 renal 83.5% | TK-10 renal 108% | ACHN renal 104% | A498 renal 100% | CCRF-CEM leukemia 85.9% | MOLT-4 leukemia 100%

COC(=O)CCOc1ccccc1
inactive: HCT-15 colon 101% | HT29 colon 97.9% | SNB-19 CNS 99.5% | U251 CNS 96% | PC-3 prostate 85.3% | SK-MEL-5 melanoma 95.5% | UACC-62 melanoma 99% | LOX IMVI melanoma 91.3% | SK-MEL-28 melanoma 123% | SK-MEL-2 melanoma 84% | EKVX NSCLC 96.6% | SN12C renal 110% | UO-31 renal 86.8% | TK-10 renal 108% | ACHN renal 91.8% | CAKI-1 renal 86.3% | A498 renal 83.9% | CCRF-CEM leukemia 95.2% | MOLT-4 leukemia 98.6%

CSc1nc(N)c(N)c(N)n1
inactive: HCT-15 colon 111% | HT29 colon 88.8% | SNB-75 CNS 97.5% | SNB-19 CNS 100% | U251 CNS 95.8% | PC-3 prostate 71.4% | SK-MEL-5 melanoma 101% | UACC-62 melanoma 101% | LOX IMVI melanoma 101% | SK-MEL-2 melanoma 104% | EKVX NSCLC 105% | SN12C renal 99.4% | TK-10 renal 111% | ACHN renal 110% | CAKI-1 renal 97.8% | A498 renal 94.5% | CCRF-CEM leukemia 64.7% | MOLT-4 leukemia 83%
